From PubChem BioAssay AID504834 (National Center for Advancing Translational Sciences (NCATS), 2011)
In all, about 320,000 compounds went through this assay and about 22,000 (6.9%) were called active. Where a call stands in place of a potency, no number is given. Not shown: some 27% with an inconclusive outcome. The sample holds actives, similar compounds and a random draw of the others, so the mix is not that of the screen. Calls come from the whole dose curve; as a rule, active = well fitted inhibition curve with a large enough effect; inconclusive = small, poorly fitted or top-dose-only effect, or another doubt; inactive = no such curve, though single readings can be large or run the other way.

Assay: Primary qHTS for delayed death inhibitors of the malarial parasite plastid, 96 hour incubation
Details: P. falciparum luciferase reporter growth; series mostly up to 28.7 µM
Procedure, shortened: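 Erythrocytes infected with luciferase-expressing P. falciparum were dispensed at 2% hematocrit and 0.05% parasitemia (final), then incubated with compounds 96 hours at 37 C in 5% CO2. Luminescence after detection reagent addition reported growth.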
Potency is the fitted concentration of half-maximal effect.

Row | SMILES | Potency
1 | Cc1nn(C)c(Cl)c1CN1CCC(Oc2ccc(C(=O)N3CCCC3)cc2)CC1 | inactive
2 | COc1ccc2c(C)cc(SCC(=O)NCC3CCCO3)nc2c1 (stereo not given) | inactive
3 | Cn1c(=O)cc(SCC(=O)N2CCN(C(=O)c3ccco3)CC2)c2ccccc21 | inactive
4 | COc1ccc(CS(=O)/C(Cl)=C(/Cl)C(=O)Nc2ccc(OC)nc2)cc1 (stereo not given) | 2940 nM (active)
5 | O=C(CCc1nnc2ccc(NCc3ccco3)nn12)Nc1cc(F)ccc1F | inactive
6 | Cc1noc(NS(=O)(=O)c2ccc(NC(=O)C34CCC(CC3)C4)cc2)c1C | inactive
7 | CSc1ncccc1C(=O)NCc1ccccc1Cl | inactive
8 | O=C(NCc1cccc(C(F)(F)F)c1)c1cccc(S(=O)(=O)N2CCN(Cc3ccccc3)CC2)c1 | inactive
9 | O=C(N/N=C/C=C/c1ccccc1)C1CC1(c1ccccc1)c1ccccc1 (stereo not given) | 10400 nM (active)
10 | Cc1ccc(-c2c[n+](CC(=O)Nc3ccccc3)c3n2CCC3)cc1 | 3700 nM (active)
11 | Cc1c(CC(=O)NCC(=O)NCC(=O)O)c(=O)oc2cc3oc4c(c3cc12)CCCC4 | inactive
12 | CCc1c(C)nc(N)n2c(SCC(=O)NC3CCCCC3)nnc12 | inactive
13 | O=S(=O)(c1cnccc1N1CCN(/N=C/c2ccc(Br)cc2)CC1)N1CCCCC1 | inactive
14 | COc1ccccc1C(=O)NC(=O)COC(=O)C1CC1 | inactive
15 | CC(C)=CCC/C(C)=C/C(=O)O | inactive
16 | C#CCOCCOCCOCCNc1nc(N2CCN(C(=O)CCCCCCCCCCNC(=O)[C@H](CCCCN)n3cc(C)nn3)CC2)nc(N2CCN(C(=O)CCCCCCCCCCNC(=O)[C@H](CO)n3cc(CCCSC)nn3)CC2)n1 | 294 nM (active)
17 | O=C(NCCc1ccccn1)c1cccnc1Oc1ccc(Cl)cc1 | inactive
18 | Cc1ccc(S(=O)(=O)CC(=O)Nc2nnc(C)s2)cc1 | inactive
19 | Cc1ccc(C(=O)C[n+]2cc(-c3ccccc3)n3c2CCCCC3)cc1 | 415 nM (active)
20 | O=C(NCc1ccccc1Cl)C1CCN(S(=O)(=O)N2CCOCC2)CC1 | inactive
21 | O=C(COC(=O)Cc1c[nH]c2ccccc12)NCCc1ccccc1 | inactive
22 | O=C(O)C(c1ccccc1)C1(O)CCCCC1 (stereo not given) | inactive
23 | COc1ccc(CC(=O)OC(C)C(=O)Nc2ccc(S(N)(=O)=O)cc2)cc1 (stereo not given) | inactive
24 | O=C(Nc1ncccc1O)c1ccc(C(=O)c2ccccc2)cc1 | 928 nM (active)
25 | COc1ccc(/C=C/C(=O)N2CCCC2)cc1OC | inactive
26 | CCCCCNC(=O)c1cccnc1SCC(=O)Nc1ccccc1OC | inactive
27 | C#CCOCCOCCOCCNc1nc(N2CCN(C(=O)CCCCCCCCCCNC(=O)[C@H]([C@@H](C)CC)n3cc(CCCCN=C(N)N)nn3)CC2)nc(N2CCN(C(=O)CCCCCCCCCCNC(=O)[C@H](CO)n3cc(CCCSC)nn3)CC2)n1 | 370 nM (active)
28 | CCOC(=O)c1[nH]c2c(c1-c1ccccc1)C(=O)CC(c1ccc(Cl)cc1)C2 (stereo not given) | 9280 nM (active)

Row | SMILES | Potency
29 | CN(C(=O)c1cccc(OC2CCN(S(=O)(=O)N(C)C)CC2)c1)C1CCOC1 (stereo not given) | inactive
30 | COc1ccc(N(CC(=O)Nc2cccc3ccccc23)S(C)(=O)=O)c(OC)c1 | inactive
31 | CCOc1ccc(C(=O)Nc2cccc(SC)c2)cc1 | inactive
32 | Cc1noc(/C=C/c2ccco2)c1S(=O)(=O)N1CCC(C(=O)N2CCc3ccccc32)CC1 | inactive
33 | C=CCSc1nnc(NC(=O)c2ccc(NC(C)=O)cc2)s1 | inactive
34 | Cc1ccc2nc(S(=O)(=O)O)[nH]c2c1 | inactive
35 | CC(=O)Nc1ccc(NC(=O)CSc2ncnc3c2cnn3Cc2ccccc2)cc1 | inactive
36 | O=C(Nc1ncccc1O)c1ccc(S(=O)(=O)N2CCCC2)cc1 | 2080 nM (active)
37 | COc1ccc(-c2nnc(NC(=O)CS(=O)(=O)c3ccc(Cl)cc3)o2)c(OC)c1 | 8280 nM (active)
38 | N#CCc1ccc(NC(=O)c2ccccc2C(=O)Nc2ccc(CC#N)cc2)cc1 | inactive
39 | Cc1ccc(C(=O)NNc2ncnc3ccccc23)cc1 | inactive
40 | CN(CC(=O)Nc1ccc(F)cc1)CC(=O)N1CCCCC1 | inactive
41 | Cc1ccccc1OC(=O)Cn1c(C(F)(F)F)nc2ccccc21 | inactive
42 | CCCn1c(C(O)c2ccc(OCC)cc2)nc2ccccc21 (stereo not given) | inactive
43 | O=C(Nc1ncccc1O)c1ccc(S(=O)(=O)N2CCCCCC2)cc1 | 5220 nM (active)
44 | Cc1cc(=O)oc2c(C(=O)c3ccccc3)c(OCC(N)=O)ccc12 | inactive
45 | O=C(Nc1cccc(NC(=O)c2cccc(F)c2)c1)c1ccccc1 | inactive
46 | COc1ccc(C[C@H](C(=O)O)N2C(=O)c3ccc(C(=O)O)cc3C2=O)cc1 | inactive
47 | CN1CCN(S(=O)(=O)c2cccc(C(=O)N3CCc4ccccc43)c2)CC1 | inactive
48 | Cn1nnnc1SCC(=O)Nc1nc2ccccc2s1 | inactive
49 | C#CCOCCOCCOCCNc1nc(N2CCN(C(=O)[C@H](CCC(=O)O)n3cc(C(N)CO)nn3)CC2)nc(N2CCN(C(=O)[C@H](CCCCN)n3cc(C(N)CC(C)C)nn3)CC2)n1 (stereo not given in full) | inactive
50 | CC1CCCC(NC(=O)c2cc(-c3ccncc3)nc3ccccc23)C1C (stereo not given) | inactive
51 | Cc1c(NC(=S)Nc2ccccc2)c(=O)n(-c2ccccc2)n1C | inactive
52 | Cc1ccc(NC(=O)CN(C)C(=O)COC(=O)C(C)(C)Oc2ccc(Cl)cc2)cc1 | inactive
53 | COc1ccc(NC(=O)/C(Cl)=C(/Cl)S(=O)Cc2ccc(C)cc2)cn1 (stereo not given) | inactive
54 | COCCCNc1nc2ccccc2nc1NS(=O)(=O)c1ccc(F)cc1 | inactive
55 | C#CCOCCOCCOCCNc1nc(N2CCN(C(=O)CCCCCCCCCCNC(=O)Cn3cc(CCCCCN)nn3)CC2)nc(N2CCN(C(=O)CCCCCCCCCCNC(=O)[C@H](CO)n3cc(CCCSC)nn3)CC2)n1 | 1470 nM (active)
